# Reference: PubChem BioAssay AID2717 (Broad Institute, 2010)
# Screen size: about 300,000 compounds; about 3,200 (1.1%) were called active. No stated cut-off is given here; in the data, active means inhibition above about 75%; inconclusive means no clear call, values can overlap the other calls; inactive means below that; tested in HMLE shEcad cells. Many of the other results were omitted from the sample, so actives are more common in it than they were.
# Test: growth suppression of cancer stem-like cells – cell-based, luminescence, primary screen (AID 2717)
# Conditions: cancer stem cell-like cells viability, at 7.5 µM, hits give high values
row,Compound,inhibition
1,CC(NS(=O)(=O)c1ccc(Br)cc1)C(=O)NCC1CCCO1 (stereo not given),-4.45% (inactive)
2,O=C(/C=C/c1ccc(F)cc1)Nc1cccc(S(=O)(=O)Nc2cccc(C(F)(F)F)c2)c1,2.9% (inactive)
3,CCc1ccc(-c2nn(-c3ccccc3C)cc2C(=O)N2CCN(C3CCS(=O)(=O)C3)CC2)cc1 (stereo not given),-16.1% (inactive)
4,Cc1cccc(N=C2NN=C(c3c[nH]c4ccccc34)CS2)c1,80% (active)
5,O=C(O)c1ccc(Cn2c(=S)[nH]c3cc(Cl)ccc3c2=O)cc1,-3.92% (inactive)
6,O=C1CSc2ccc(C(=O)NCc3ccccn3)cc2N1,-3.45% (inactive)
7,Cn1c(N)c(C(=O)COC(=O)c2cccc(S(=O)(=O)N3CCOCC3)c2)c(=O)n(C)c1=O,8.64% (inactive)
8,O=C(COC(=O)CN1C(=O)C2CCCCC2C1=O)Nc1ccc(F)c(F)c1F (stereo not given),-26.6% (inactive)
9,Cc1ccc(NC(=O)C(C)Sc2nnc(C3CC3)n2C2CC2)cc1S(=O)(=O)N1CCOCC1 (stereo not given),-10.2% (inactive)
10,COc1ccccc1CNC(=O)c1ccc(Cl)c(S(=O)(=O)N2CCCC2)c1,-0.0556% (inactive)
11,O=C1OC[C@@H]2CCCN2C(=O)[C@H](CC(=O)N(CCO)Cc2ccccc2)C/C=C\CC[C@@H]1Cc1ccc(F)cc1,-11.9% (inactive)
12,COc1cc(OC)cc(-c2sc3ccc(OC)cc3c2-c2ccc3cc[nH]c3c2)c1,137% (active)
13,O=C(OCC(=O)N1CCN(c2ccccc2)CC1)c1ccc([N+](=O)[O-])s1,0.421% (inactive)
14,COc1ccc(NC(=O)Nc2ccc3c(c2)C(=O)N([C@H](C)CO)C[C@H](C)[C@@H](CN(C)C(=O)Nc2ccc4c(c2)OCO4)O3)cc1,-11% (inactive)
15,O=C(COC(=O)c1cc[n+]([O-])cc1)Nc1ccc(Cl)c(C(F)(F)F)c1,13.8% (inactive)
16,COc1ccccc1N(CCOc1ccccc1)S(=O)(=O)c1ccccc1,7.81% (inactive)
17,CCC(=O)NC(Nc1nc2ccc(C)cc2s1)(C(=O)OC)C(F)(F)F (stereo not given),6% (inactive)
18,Cc1cccc(OCC(=O)NCC(=O)N/N=C/c2ccc(N(C)C)cc2)c1,4.13% (inactive)
19,C[C@H](CO)N1C[C@H](C)[C@@H](CN(C)S(=O)(=O)c2ccc(F)cc2)Oc2c(NC(=O)Nc3ccccc3)cccc2C1=O,-11.6% (inactive)
20,CCCc1cc(-c2nc(-c3ccc(C)cc3)cs2)ccn1,101% (active)
21,O=C(/C(=C/c1cccc(Cl)c1)c1nc2ccccc2[nH]1)c1ccccc1,79.9% (active)
22,COc1cc(/C=C/C(=O)Nc2ccc(OC)c(S(=O)(=O)N3CCOCC3)c2)ccc1OCC#N,42.4% (inactive)

row,Compound,inhibition
1,C=CCC[C@@H](Cc1ccc(F)cc1)C(=O)O[C@H](CNC(=O)[C@H](CC=C)CC(=O)N(CCO)Cc1ccccc1)c1ccccc1,41.9% (inactive)
2,CC(OC(=O)/C=C/c1ccccc1)C(=O)Nc1ccc(C(N)=O)cc1 (stereo not given),-9.55% (inactive)
3,CCN(C[C@H]1N[C@@](CC)(C(=O)OC)[C@H]2C(=O)N(C)C(=O)[C@@H]12)C(=O)Nc1ccc(F)cc1,-20.7% (inactive)
4,Cc1ccc(N2C(=O)C3C4C=CC(CC4)C3C2=O)cc1Cl (stereo not given),51.3% (inactive)
5,CCOC(=O)/C(=C\c1ccc([N+](=O)[O-])cc1)C(=O)c1cc(C(C)=O)c(Nc2ccccc2)s1,88.4% (active)
6,Cc1cccc(-n2ncc3c(=O)[nH]c(SCC(=O)Nc4cc(C)on4)nc32)c1,-7.48% (inactive)
7,Cc1ccc(N2C(=O)N3[C@@H]4c5ccccc5OC[C@@H]4[C@@H](c4ccccc4)[C@@]3(C)C2=O)cc1,-10% (inactive)
8,CCOC(=O)N1CCN(C(=O)COCc2cc(-c3ccc4c(c3)OCO4)on2)CC1,-12.8% (inactive)
9,CN(C(=O)CSc1cccc[n+]1[O-])C1CCCCC1,-18.5% (inactive)
10,CC(=O)c1c(C)[nH]c(C(=O)COC(=O)c2cccs2)c1C,-12.4% (inactive)
11,O=C(/C=C/c1ccccc1[N+](=O)[O-])OCC(=O)N1CCCC1,-16.9% (inactive)
12,Cc1ccc(C(=O)/C=C/Nc2ccc(S(=O)(=O)Nc3onc(C)c3C)cc2)cc1,6.82% (inactive)
13,O=C(Nc1cc(S(=O)(=O)N2CCCCC2)ccc1Cl)C1COc2ccccc2O1 (stereo not given),-13.5% (inactive)
14,CC(C)N(C(=O)c1ccc(-c2ccccc2F)cc1)C(C)C,-3.5% (inactive)
15,CC(C)CC(=O)N1CCN(Cc2cccc(Cl)c2)CC1,-2.32% (inactive)
16,COc1cc(OC)cc(C(=O)NNC(=O)Cc2cccs2)c1,-7.32% (inactive)
17,COc1ccc(NS(=O)(=O)c2ccc(NC(=S)NC(=O)/C=C/c3ccc(C)cc3)cc2)nn1,9.35% (inactive)
18,Cc1ccc(-c2csc(-c3cc(C)on3)n2)cc1,-0.292% (inactive)
19,O=C(NCc1ccc2c(c1)OCO2)c1cc([N+](=O)[O-])ccc1N1CCOCC1,46.4% (inactive)
20,O=[N+]([O-])c1cc(S(=O)(=O)NCCc2ccccn2)ccc1Cl,-19.2% (inactive)
21,CCn1nnc2cc(C(=O)Nc3ccc(C(=O)OC(C)C)cc3)ccc21,-0.631% (inactive)
22,O=C(CCNC(=O)c1ccccc1Cl)NN=Cc1ccco1,-8.03% (inactive)

row,Compound,inhibition
1,Cc1cc(NC(=O)CN2C(=O)NC(CC(C)C)C2=O)no1 (stereo not given),-1.14% (inactive)
2,CN(C)c1nc(Nc2ccc(Cl)c(Cl)c2)nc(N(C)C)n1,-14.7% (inactive)
3,Cc1ccc(C(=O)Nc2ccc3c(c2)OCCO3)cc1S(=O)(=O)N1CCOCC1,-3.87% (inactive)
4,O=C(Nc1ccncc1)c1ccc(Cl)c([N+](=O)[O-])c1,2.54% (inactive)
5,CC1(C)CC[C@@]2(C(=O)O)C(C1)C1=CCC3[C@@]4(C)CC[C@H](O)C(C)(C)C4CC[C@@]3(C)[C@]1(C)C[C@H]2O (stereo not given in full),87.8% (active)
6,N#Cc1c(/N=C/N2CCCC2)oc(-c2ccccc2)c1-c1ccccc1,127% (active)
7,CC(C)(C)OC(=O)C[C@@H]1C/C=C\C[C@@H](CC(=O)N[C@H](CO)Cc2ccccc2)C(=O)NCCOC1=O,-6.88% (inactive)
8,O=C1CC(c2ccccc2)=NN1c1ccc([N+](=O)[O-])cc1,101% (active)
9,Cc1cc(C)n(-c2c(F)c(F)c(COC(=O)c3ccccc3)c(F)c2F)n1,3.98% (inactive)
10,CCOCCn1c(-c2ccccc2)nc2ccccc21,-0.165% (inactive)
11,CC1CCCCC1NC(=O)Cn1c(=O)cnc2ccccc21 (stereo not given),0.34% (inactive)
12,CCOc1ccc(Br)cc1S(=O)(=O)Nc1ccc(S(=O)(=O)Nc2cc(C)on2)cc1,-12.8% (inactive)
13,COCCN(CCOC)S(=O)(=O)NC[C@H]1O[C@@H](n2cnc3c(N)ncnc32)[C@H](O)[C@@H]1O,2.3% (inactive)
14,COc1ccccc1NS(=O)(=O)c1ccc(C)c(C(=O)NNC(=O)c2csc(N3CCOCC3)n2)c1,-11.7% (inactive)
15,N#Cc1nc(-c2ccc(OCc3ccccc3)cc2)oc1NCCCN1CCOCC1,86.3% (active)
16,O=C1N[C@@H](c2ccccc2)COC(=O)[C@H](Cc2ccc(F)cc2)C/C=C\C[C@@H]1CC(=O)N(CCO)Cc1ccccc1,9.15% (inactive)
17,CC1CCCCC1NCC(=O)Nc1ccccc1C(=O)Nc1ccccc1 (stereo not given),-14.1% (inactive)
18,O=C(OCC(=O)N1CCCCC1)c1ccc(OC(F)(F)F)cc1,-0.262% (inactive)
19,COc1ccc(-c2cc(C(F)(F)F)nc(S(C)(=O)=O)n2)cc1OC,94.1% (active)
20,CCCc1cc(=O)[nH]c(SCC(=O)Nc2ccc(C(=O)Nc3ccccc3OC)cc2)n1,-1.96% (inactive)
21,COc1ccc2sc(-c3ccccc3OC)c(-c3ccc(OCCN4CCCC4)cc3)c2c1,105% (active)
22,O=C(COC(=O)c1ccccc1C(=O)N1CCN(c2ccccc2)CC1)NCc1ccccc1,-12.2% (inactive)

row,Compound,inhibition
1,O=C(CCc1nc(-c2ccccc2)no1)Nc1cccc(C(=O)NC2CC2)c1,1.1% (inactive)
2,COC(=O)N/N=C/c1cn(CCCOc2ccc(C)cc2)c2ccccc12,25.8% (inactive)
3,CCOC(=O)c1c(NC(=O)c2ccc(S(=O)(=O)N(C)CC3CCCO3)cc2)sc2c1CC(C)(C)NC2(C)C (stereo not given),62.9% (inactive)
4,Cc1cc(N2CCCC2)ccc1NC(=O)COc1ccc(Cl)cc1,-10.1% (inactive)
5,Cc1ccc(C)c(NC(=S)NNC(=S)Nc2ccc(C(C)C)cc2)c1,102% (active)
6,COc1ccc(N2CCN(C(CNS(=O)(=O)c3ccc(C)cc3)c3ccccc3)CC2)cc1 (stereo not given),20.2% (inactive)
7,CCN1C(=O)/C(=C\N2CCN(c3cccc(Cl)c3)CC2)SC1=S,100% (active)
8,COc1ccc(C(=O)OCC(=O)c2cc(C)n(CC3CCCO3)c2C)cc1[N+](=O)[O-] (stereo not given),37.8% (inactive)
9,COc1cc(OC)cc(-c2nnc(N(C)C(=O)c3ccncc3)s2)c1,-13.2% (inactive)
10,CCC(CO)Oc1cc(NC(=O)c2cccc(F)c2)c2ncn(C(C)C)c2c1 (stereo not given),-13.2% (inactive)
11,CCC(=O)/C(=C(/O)c1ccccc1)c1nc2ccccc2[nH]1,-8.67% (inactive)
12,c1ccc(-c2ccc(OCCN3CCOCC3)cc2)cc1,5.72% (inactive)
13,CCN(CC)c1ccc(/C=N/NC(=O)c2cnccn2)c(O)c1,102% (active)
14,COc1ccc(-c2cc(C(F)(F)F)nc(NCc3cccnc3)n2)cc1,32.4% (inactive)
15,O=C(O)/C=C/C(=O)Nc1ccc(F)cc1F,-20.2% (inactive)
16,CSc1ncc(Cl)c(C(=O)Nc2cc(C)ccc2C)n1,4.07% (inactive)
17,CSc1nc2ccc(NC(=O)c3c(F)cccc3F)cc2s1,4.73% (inactive)
18,O=C(OCC(=O)N1CCCCCC1)c1ccc(Cl)nc1,15.6% (inactive)
19,C[C@H](CO)N1C[C@H](C)[C@@H](CN(C)C(=O)Nc2ccc3c(c2)OCO3)Oc2c(cccc2N(C)C)C1=O,-12.1% (inactive)
